Nrf2 inh: Nrf2 qHTS screen for inhibitors; Potency, µM (highest dose often 46 µM), usual class: inhibitors; A549 ARE-Fluc reporter, luciferase luminescence, 18-24 h; 2.1% of 360,000 active; note: nearly all actives have a fitted effect of over 60% in size
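A549 ARE_Fluc cells, 5000/well, 5% FBS OPTI-MEM; compounds in dose-response, 18-24 h at 37 °C/5% CO2; CellTiter-Fluor viability read (Ex 405/Em 525), then BugLite luciferase luminescence = Nrf2 activity.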
ClpP mod: qHTS Assay for Activators of ClpP. Potency, µM (top dose mostly 57.5 µM). purified B. subtilis ClpP, FRET peptide cleavage, 20 min. ATP-dependent Clp protease proteolytic subunit (Bacillus subtilis (strain 168)), P80244. 1.9% of 340,000 active; active = well fitted falling curve with a large enough effect; inconclusive = small, poorly fitted or top-dose-only effect; inactive = no such curve, though single readings can be large or run the other way; note: the source files actives as falling curves though it sought activators and does not explain the sign; nearly all actives have a fitted effect of over 65% in size
Target sequence (P80244 whole entry, looked up): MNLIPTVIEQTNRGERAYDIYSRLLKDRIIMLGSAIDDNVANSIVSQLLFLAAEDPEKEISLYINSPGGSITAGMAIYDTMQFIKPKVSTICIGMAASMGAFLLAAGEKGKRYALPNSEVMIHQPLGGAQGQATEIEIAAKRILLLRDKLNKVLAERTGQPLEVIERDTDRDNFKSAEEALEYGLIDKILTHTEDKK
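Purified B. subtilis ClpP, 10 microg/mL final in Tris/HCl pH8 with KCl, BSA, glycerol and Tween-20, cleaved an Abz/nitrotyrosine-quenched decapeptide. Fluorescence (ex 320, em 430) was read at 0 and 20 min at room temperature. Delta was normalized to 5.8 microM ADEP and DMSO/no-enzyme controls.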
Nrf2 ARE act: qHTS of Nrf2 Activators | AREc32 ARE-luciferase reporter (MCF7-derived line), luminescence, 24 h | Potency, µM (titrated, usually from 46.1 µM), actives largely listed as activators | 0.31% of 410,000 active; note: nearly all actives have a fitted effect of over 65% in size
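ARE activation measured as luciferase luminescence (Steady-Glo, 30 min RT) in AREc32_Fluc cells after 24 hr compound exposure at 37 deg C, 5% CO2; cells seeded overnight at 1000/well in OPTI-MEM, 5% FBS.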
A549 tox: Nrf2 qHTS screen for inhibitors: counterscreen for cytotoxicity. A549 ARE-Fluc cells, CellTiter-Fluor viability, 18-24 h. Potency, µM (series often up to 46 µM), actives largely listed as inhibitors. 0.16% of 390,000 active
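A549 ARE-Fluc cells in 5% FBS OPTI-MEM, 5000 cells/well, rested 2 h then exposed to compounds in concentration-response for 18-24 h at 37 °C. Viability by CellTiter-Fluor fluorescence (Ex 405/Em 525) after 30 min; luciferase luminescence (BugLite, 15 min, RT) read afterwards.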
p53 reactivation: qHTS assay for re-activators of p53 using a Luc reporter. H1299 p53-A138V BP100-luciferase reporter, luminescence, 24 h. Potency, µM (series often up to 92.2 µM), actives largely listed as activators. 0.063% of 320,000 active. AID 504706, 2011; note: nearly all actives have a fitted effect of over 45% in size
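H1299 (p53-null), stable ts p53-A138V + BP100-Luc; 1000 cells/well, Opti-MEM/10% FBS; cpd 4 pt, 1:5; 24 h, 37 deg C, 5% CO2; detection reagent 10 min RT; luminescence.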
miR-21 act: qHTS Assay for Modulators of miRNAs and/orActivators of miR-21. AID 2288, 2010. 340,000 tested, under 10 active. HeLa miR-21 FLuc reporter, luciferase, 48 h. Potency, µM (top dose mostly 38.3 µM), most hits filed as activators;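 note: miR-21 action dims this reporter so a rising signal means less miR-21 action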
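Using DMEM plus 10% FBS, HeLa miR-21-FLuc cells are incubated with test compounds (final up to about 40uM) for 48 hours; firefly luciferase signal is then imaged following reagent-mediated lysis.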
A number is an active result; i = inactive; ? = inconclusive; nt = no result given; [ ] = another dose, or the depositor's remark. The list is not random: actives were taken first. Their share in the collection is about 3.7%. Unless noted, calls come from the whole dose curve; as a rule, active = well fitted curve in the direction sought with a large enough effect; inconclusive = small, poorly fitted or top-dose-only effect, or another doubt; inactive = no such curve, though single readings can be large; an effect the other way counts as inactive or inconclusive.

SMILES | Nrf2 inh | ClpP mod | Nrf2 ARE act | A549 tox | p53 reactivation | miR-21 act
CCc1noc(C)c1C(=O)Nc1nc(-c2ccc(OC)cc2OC)cs1 | 8.2µM | nt | i | i | i | nt
Cc1noc(C)c1C(=O)N1CCC1(C)C(=O)NS(=O)(=O)c1ccccc1C(F)(F)F (stereo not given) | nt | i | i | nt | nt | nt
CCCCNc1cc(C)nc(NCc2ccccc2)n1 | 18µM | i | i | i | i | i
COc1ccccc1N1CC(O)=C(c2nc3ccccc3c(=O)[nH]2)C1=N | i | 32µM | i | i | i | i
CCC(NC(=O)Nc1nnc(C(F)(F)F)s1)(C(F)(F)F)C(F)(F)F | 3.7µM | i | i | 7.3µM | i | i
COc1ccc(CC(=O)NCc2cccc(CNC(=O)Cc3ccc(OC)c(OC)c3)c2)cc1OC | i | i | i | i | i | i
CC1CCC2(CC1)NC(=O)N(CC(=O)Nc1cccc(S(=O)(=O)N3CCCCC3)c1)C2=O (stereo not given) | 18µM | i | i | i | i | nt
CC(C)(C)OC(=O)NCCCCCNC(=O)c1[nH]cnc1C(=O)Nc1cccc(Cl)c1 | 21µM | i | i | ? | i | nt
O=C(/C=C/Nc1ccc(S(=O)(=O)Nc2ncccn2)cc1)c1cccs1 | i | nt | i | i | i | i
CCC(C(=O)Nc1cc(-c2nc3cccnc3s2)ccc1C)c1ccccc1 (stereo not given) | ? | 35µM | i | i | nt | i
O=C(CCc1cn(Cc2ccc(F)cc2)c2ccccc12)NCCc1ccc(Cl)cc1 | i | i | i | i | nt | i
c1ccc(CNc2nc(-c3ccccn3)nc3ccccc23)cc1 | 16µM | i | i | i | i | ?
CC1CCCN(c2oc(-c3cccc4ccccc34)nc2C#N)C1 (stereo not given) | nt | 3.2µM | i | i | i | i
Cc1cc(=O)n2c(C(=O)Nc3ccc(C)c(Cl)c3)c(C(=O)Nc3ccccc3)sc2n1 | i | i | i | i | nt | i
COc1ccccc1-c1cc(C(F)(F)F)nc(S(=O)(=O)CCCC(=O)O)n1 | nt | i | 11µM | i | i | i
COc1cc(NC(=O)CN2c3cccc4cccc(c34)S2(=O)=O)cc(OC)c1OC | 23µM | i | i | i | i | i
COC(=O)c1c(NC(=O)C2COc3ccccc3O2)sc2c1CCN(Cc1ccccc1)C2 (stereo not given) | i | 20µM | i | i | i | i
CC[N+](CC)(CC)CCOc1ccc(/C=C/c2ccccc2)cc1 | 15µM | i | i | i | i | nt
Fc1ccc(CSc2ccc3nnc(-c4cccnc4)n3n2)cc1 | 9.2µM | nt | i | i | i | i
COC(=O)c1sc(NC(=O)c2cc(-c3ccccc3)nc3ccccc23)c(C#N)c1C | 9.2µM | i | i | ? | i | i
COC(=O)C1CCCCN1C(=O)c1ccc2oc(Cc3ccccc3)nc2c1 (stereo not given) | ? | 28µM | i | i | i | i
C/C(=N\NC(=O)c1ccc(CN(C)S(=O)(=O)c2ccc(C)cc2)cc1)c1ccc(OC(F)F)cc1 | 5.2µM | i | i | i | i | i
O=C(NCCc1ccc(Cl)cc1)c1ccc(CS(=O)Cc2ccc(Cl)cc2)o1 (stereo not given) | 26µM | i | i | ? | i | i
O=C(Cn1ncc2c3ccccc3n(Cc3ccccc3)c2c1=O)N1CCN(c2ncccn2)CC1 | 16µM | 32µM | i | i | i | i
COc1ccc(C(=O)N(Cc2cc(OC)c(OC)c(OC)c2)c2ccccn2)cc1 | ? | i | i | i | nt | i
SMILES | Nrf2 inh | ClpP mod | Nrf2 ARE act | A549 tox | p53 reactivation | miR-21 act
COc1cc2c(cc1NCc1ccc3c(c1)OCO3)oc1ccccc12 | i | 25µM | i | i | ? | i
CC1CC(=O)N(CC(=O)Nc2ccc(F)cc2F)c2ccccc2S1 (stereo not given) | i | i | i | i | nt | i
O=C(NCCO)C1CCN(C(=O)c2ccc(-c3ccccc3)cc2)CC1 | i | 32µM | i | i | i | i
O=C(CC1(CC2=NS(=O)(=O)c3ccccc3N2)CCCC1)NCCc1ccccc1 | i | i | i | i | i | i
COc1cc(-c2ccc3ncnc(NCc4cccs4)c3c2)cc(OC)c1OC | i | nt | nt | i | nt | nt
c1ccc(CNc2nc(-c3ccccc3)nc3ccccc23)cc1 | ? | nt | i[9.22 µM] | i | ? | i
Cc1ccccc1Cn1nnc2c(=O)[nH]c(C3CCCN(C(=O)c4ccc(F)cc4)C3)nc21 (stereo not given) | ? | i | i | i | nt | i
Cc1ccccc1C(=O)Nn1c(C)ccc1C | nt | nt | nt | nt | i | i
NC(=O)c1ccc(N2CCN(c3ccc(O)cc3)CC2)c([N+](=O)[O-])c1 | 18µM | nt | i | i | i | i
CC1(C)CC(=O)C2=C(C1)c1c(ccc3ccccc13)NC2c1ccco1 (stereo not given) | ? | 25.1µM | i | i[1.84 µM] | i | i
CCOC(=O)c1c(NC(=O)c2ccco2)n(C2CCCCC2)c2nc3ccccc3nc12 | i | 28µM | ? | i | i | i
COc1cc(CN(C(=O)c2ccc(OC(C)C)cc2)c2ccccn2)cc(OC)c1OC | 5.2µM | i | i | i | nt | ?
Cc1cc(C)n(-c2nc(NCC3CCCO3)c3c4c(sc3n2)COC(C)(C)C4)n1 (stereo not given) | i | i | i | i | i | i
CCc1noc(C)c1C(=O)Nc1nc(-c2cc(OC)ccc2OC)cs1 | i | i | i | i | i | nt
COc1nc(-c2ccccc2)cc(-c2ccc(OC)c(OC)c2)n1 | ? | 22µM | i | i | i | i
O=C(Nc1ccc(OC(F)F)cc1)c1ncc(Cl)c(Cl)c1Cl | i | nt | 7.1µM | i | i | i
CSc1nc(Oc2ccc(=O)n(C)n2)nc(N(C)C)n1 | i | i | i | i | i | i
Cc1ccc(-c2nn3c(C)nnc3s2)cc1NC(=O)c1ccc(-c2ccc(Cl)cc2Cl)o1 | ? | i | i | 21µM | i | i
Cn1c(=O)n(C)c2cc([N+](=O)[O-])c(N3CCN(C(=O)c4cccc(F)c4)CC3)cc21 | 9.2µM | nt | i | i | i | i
CN(c1cccc(F)c1)c1cc2c(c3c1ccn3C)C1CCC2C1 (stereo not given) | nt | 8.9µM | i | nt | nt | nt
Cc1cc2nnc(SCc3ccc(F)cc3)n2c2ccccc12 | i | i | i | i | nt | i
CN(C)CCCN(C(=O)/C=C/c1cccs1)c1nc2c(F)cccc2s1 | i | nt | ? | i | i | ?
FC(F)(F)c1ccc(NCc2ccccn2)nc1 | ? | i | i | i | i | i
